rat GALR2 ag: agonists of rat galanin receptor 2 (GALR2); cell-based GALR2 agonist screen; activation, % at 10 µM; 0.5% of 16,000 active; in the data active = activation above about 15%
Target sequence (O08726 whole entry, looked up): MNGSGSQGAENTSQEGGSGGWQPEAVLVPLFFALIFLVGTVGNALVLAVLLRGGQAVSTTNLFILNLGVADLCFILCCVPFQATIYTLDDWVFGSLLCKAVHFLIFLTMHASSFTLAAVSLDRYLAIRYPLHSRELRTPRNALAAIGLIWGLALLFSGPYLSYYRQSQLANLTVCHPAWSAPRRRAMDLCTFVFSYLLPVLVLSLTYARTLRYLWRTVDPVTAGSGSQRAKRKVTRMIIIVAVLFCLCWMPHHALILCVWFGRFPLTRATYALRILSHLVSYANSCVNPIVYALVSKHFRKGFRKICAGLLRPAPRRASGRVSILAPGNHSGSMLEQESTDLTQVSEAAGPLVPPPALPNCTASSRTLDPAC
NOTCH ag: agonists of NOTCH signaling | NOTCH signaling luciferase reporter cells, luminescence | 0.4% of 15,000 active | AID 434982, 2010 | activation, % at 2.5 µM; in the data active = activation above about 2.2%
S1P1 ag: activates the human S1P1 receptor; Sphingosine 1-phosphate receptor 1 (Homo sapiens), P21453; 1.5% of 16,000 active; S1P1 agonist cell-based reporter assay; activation, % at 4.5 µM; in the data active = activation above about 80%
Starred values were filed as active, the others as inactive; nt = not tested or not shown. Hits are enriched below; roughly 2.2% of the tested compounds scored in any of these assays.

SMILES	rat GALR2 ag	NOTCH ag	S1P1 ag
O=S(=O)(Nc1ccccc1C(F)(F)F)c1ccc(-c2ccccn2)s1	-9	nt	15
O=C(NNC(=O)c1cc(C(F)(F)F)cc(C(F)(F)F)c1)c1ccc(Cl)cc1	-11	nt	-8
Cc1ccc(/C=c2\sc3nnc(-c4ccco4)n3c2=O)o1	-7	0	-1
Cn1nc(C(F)(F)F)c(-c2ccccc2)c1N1C(=O)C2C3C=CC(C3)C2C1=O (stereo unspecified)	-6	0	86*
CCCCCC[n+]1ccccc1/C=C/c1ccc(N(C)C)cc1	-14	-1	113*
CN1CCN(c2ccc(NS(=O)(=O)c3cccc(C(F)(F)F)c3)cc2)CC1	-7	0	-5
COC(=O)c1cnn(-c2ccccc2)c1/C=N/OC(=O)c1ccc(Cl)cc1	3	-2	-17
O=C1CN(c2ccc(OC(F)(F)F)cc2)C(=O)CN1CC1CC1	44*	-2	3
N#C/C(N)=C(\C#N)NCc1c(F)cccc1Cl	-7	0	-6
Nc1ncc(-c2nc3ccccc3s2)c(N)n1	-5	0	2
Cc1nc2ccccn2c1C(=O)NNS(=O)(=O)c1sc2ccc(Cl)cc2c1C	-6	0	100*
O=C1CC(c2ccc(NC(=O)C(F)(F)F)cc2)C(=O)N1c1ccc(OC(F)(F)F)cc1 (stereo unspecified)	-7	0	6
N#C/C(=C\Nc1ccc(OC(F)(F)F)cc1)C(=O)c1cccs1	-2	0	43
CC(C)(C)C(=O)OCc1nc(-c2ccc3c(c2)OCO3)cs1	-6	0	92*
CC(=NCCc1ccccc1)C1CCOC1=O (stereo unspecified)	0	-1	114*
Cc1noc(C)c1NC(=O)NC(=O)c1c(F)cccc1Cl	-5	0	10
COc1cccc(-c2c3c([nH]c(=O)c2C#N)CCc2cc(OC)ccc2-3)c1	53*	-1	-7
O=C(Cc1csc2ccccc12)Nc1ccc(F)cc1	-1	0	-8
CCCCOc1nc2c(c(=O)n(C)c(=O)n2C)n1Cc1ccc(Br)cc1	-3	-1	13
CCOC(=O)c1cnn(-c2ccccc2)c1NC(=O)Nc1cccc(Cl)c1	-7	-5	-7
Cc1ccc(NC(=S)N2CCCN(C(=O)OC(C)(C)C)CC2)c(C)c1	-6	nt	-4
COC(=O)C1=C(N)CC(c2ccccc2)S1 (stereo unspecified)	-3	0	2
O=S(=O)(Cc1ccc(F)cc1)Cc1noc(-c2ccc(F)cc2Cl)n1	-6	2.3*	-6
CCOC(=O)c1sc(SCc2ccccc2)c2c1CC(c1ccc(OC)cc1)CC2=O (stereo unspecified)	-9	0	-8
COc1ccc(Cl)cc1NC(=O)NCCSCc1ccco1	-3	0	2
SMILES	rat GALR2 ag	NOTCH ag	S1P1 ag
O=C(Cc1ccccc1)NC1CCN(C(=O)Cc2ccccc2)CC1	-5	0	-13
O=C(CSc1n[nH]c(=O)n1Cc1ccco1)Nc1ccccc1	-8	nt	-6
COc1ccc([N+](=O)[O-])c(S(=O)(=O)c2ccc(Cl)cc2)n1	-13	-1	104*
O=C1c2ccccc2C(=O)C1c1ccncc1	-7	0	16
C/C(=N\O)c1ccc2c(c1)CCC2	-5	0	1
Cc1ccc(S(=O)(=O)C[C@H]2O[C@@H](n3cc(I)c(=O)[nH]c3=O)C[C@@H]2O)cc1	-5	0	0
CC(=O)N1CC(=O)N/C(=C/c2ccco2)C1=O	-5	0	-4
O=C(NNc1c([N+](=O)[O-])cc(C(F)(F)F)cc1[N+](=O)[O-])c1ccccc1-n1cccc1	-9	-1	109*
O=C(CSc1nnc(-c2ccc(C(F)(F)F)cc2)o1)c1ccc(F)cc1	-6	0	-5
Cn1c(=O)c2c(nc(N=Nc3c(O)[nH]c4cc(Br)ccc34)n2C)n(C)c1=O	-6	-1	15
N/C(=N\OC(=O)c1cccc(C(F)(F)F)c1)c1cnccn1	3	-1	9
CSC(=NCc1cccs1)NC#N	-6	0	-8
O=[N+]([O-])c1cc(Cl)c(N2CCOCC2)cc1N1CCOCC1	-8	6.3*	-18
Cc1ccc2nc3c4ccccc4cnc3n2c1	-6	0	2
Cc1csc2ncnc(NCCc3ccc(Cl)cc3)c12	-8	-6	102*
CCSc1nc(N)nc(C(C)C)n1	-4	1	-23
N=C(N)N=N/C=C/C=C/c1ccccc1	-1	0	-4
C=C(c1ccccc1O)n1ccnc1	-7	0	-8
O=C(c1ccc2c(c1)CCC2)C1CCC1	46*	-1	-8
Cc1ccc(-c2cc(Cc3ccncc3)c(=O)[nH]n2)cc1	-5	nt	-16
Cc1nc(C)c(-c2nnc(-c3ccc(C(F)(F)F)cc3)o2)s1	-6	0	88*
Cn1c(=O)c2c(O)c(Cc3ccccc3)c(=O)n(C)c2n(C)c1=O	-7	0	-11
FC(F)(F)c1nnc(Nc2cccnc2)s1	-7	4.5*	-8
